# VP16 counter: Gal4-VP16 reporter inhibition counter-screen; Drosophila S2 Gal4-VP16 UAS-luciferase, luminescence, 20 h; Potency, µM (series often up to 53.6 µM), without a hit: at the highest dose activity, negative = inhibition, usual class: inhibitors; 3.5% of 310,000 active; AID 2546;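 further: Gal4-VP16 expression switched on by copper sulfate through the metallothionein promoter; potency means the concentration at half of the fitted maximal effect; nearly all actives have a fitted effect of over 50% in size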
# DT40 TDP1 no CPT: qHTS for Inhibitors of human tyrosyl-DNA phosphodiesterase 1 (TDP1): qHTS in cells in absence of CPT. DT40 Tdp1-/- hTDP1 cells, no CPT, ATP luminescence, 48 h. Potency, µM (highest dose often 46.2 µM), without a hit: at the top dose activity change, negative = growth inhibition, most hits filed as inhibitors. 15% of 420,000 active; further: potency means the concentration at half of the fitted maximal effect; nearly all actives have a fitted effect of over 55% in size
#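 Camptothecin absent (DMSO only). Human TDP1-complemented DT40 knockout cells, 400 cells/well, 37 °C for minimum 48 hr; ATP measured via CellTiter-Glo, 30 min dark incubation, luminescence.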
# IL-1B inflam inh: blocks inflammasome-driven IL-1 beta release | 4.7% of 360,000 active | THP-1 LPS/ATP IL-1B secretion, AlphaLISA, 16 h; hits give low values | activity change, % at 57.5 µM; in the data active means activity change below about -50%; inconclusive means mostly about -30% to -49%
#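 Secreted IL-1B measured by AlphaLISA bead assay after 16 h compound exposure of THP-1 cells; compounds (final up to 57.5 uM) added 1 h before LPS (250 ng/mL) and ATP (1.25 mM) stimulation; lower signal means less secretion.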
# DT40 TDP1 CPT: DT40-hTDP1 cell growth loss with CPT; Potency, µM (series often up to 46.2 µM), for the others: top-dose activity change, negative = growth inhibition, usual class: inhibitors; chicken DT40 Tdp1-/-;hTDP1 cells + 20 nM CPT, ATP luminescence, 48 h; 12% of 420,000 active; AID 686979; further: potency means the concentration at half of the fitted maximal effect; nearly all actives have a fitted effect of over 55% in size
#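 Cell growth measured by CellTiter-Glo luminescence after a minimum 48 h, 37 C compound exposure with 20 nM CPT in Tdp1-knockout DT40 cells stably expressing hTDP1, seeded 400/well; qHTS titration format.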
# ELG1 DNA repair: ELG1-dependent DNA repair inhibition; HEK293T ELG1-luciferase reporter, luminescence, 16 h; DNA damage induced by 5-fluorouridine; Potency, µM (titrated, usually from 46.1 µM), for inactives: at the highest dose activity change, negative = inhibition, most hits filed as inhibitors; 2.3% of 330,000 active; AID 504467; further: potency means the concentration at half of the fitted maximal effect; nearly all actives have a fitted effect of over 55% in size
#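 HEK293T cells expressing luciferase-tagged ELG1 (2,000/well) received 5-Fluorouridine plus compound or DMSO for 16 hr at 37 °C. Luciferase was read by ONE-Glo luminescence after 30 min at room temperature.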
# RORgamma inh: inhibitors of mouse ROR gamma transcriptional activity; P51450; Drosophila S2 Gal4-RORgamma UAS-luciferase reporter, 20 h; Potency, µM (titrated, usually from 53.6 µM), without a hit: top-dose activity change, negative = inhibition, usual class: inhibitors; 5.4% of 310,000 active; AID 2551; further: potency means the concentration at half of the fitted maximal effect; nearly all actives have a fitted effect of over 60% in size
# Target sequence (P51450 whole entry, looked up, the tested form may be a part): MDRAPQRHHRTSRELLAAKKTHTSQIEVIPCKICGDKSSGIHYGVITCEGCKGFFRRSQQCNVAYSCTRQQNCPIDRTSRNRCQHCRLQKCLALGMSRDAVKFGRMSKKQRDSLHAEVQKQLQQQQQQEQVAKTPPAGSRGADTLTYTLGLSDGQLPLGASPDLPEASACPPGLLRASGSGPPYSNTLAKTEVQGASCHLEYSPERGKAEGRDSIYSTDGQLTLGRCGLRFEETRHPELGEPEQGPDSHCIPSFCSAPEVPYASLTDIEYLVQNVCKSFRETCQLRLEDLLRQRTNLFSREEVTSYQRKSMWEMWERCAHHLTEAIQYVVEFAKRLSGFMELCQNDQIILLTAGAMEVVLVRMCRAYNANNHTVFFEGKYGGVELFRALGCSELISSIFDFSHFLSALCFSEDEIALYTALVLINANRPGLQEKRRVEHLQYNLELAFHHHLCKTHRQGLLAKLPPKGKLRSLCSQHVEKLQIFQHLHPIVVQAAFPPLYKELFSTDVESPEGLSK
#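 Luciferase reporter read in Schneider cells carrying Gal4-RORγ (mouse) and UAS-Photinus luciferase; cells given compound 1 h before 700 uM copper sulfate induction, then incubated 20 h at ambient temperature.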
# * = called active by the depositor; ? = inconclusive; / = not tested or not shown; [ ] = another dose, or the depositor's remark. This is a sample that favours compounds with a hit; in the whole collection about 21% have one here. Unless noted, the call rests on the fitted dose curve; in most records, active means well fitted curve in the direction sought with a large enough effect; inconclusive means small, poorly fitted or top-dose-only effect, or another doubt; inactive means no such curve, though single readings can be large; an effect the other way counts as inactive or inconclusive. On the % scale 0 is the no-effect control and ±100 the full control effect.
SMILES,VP16 counter,DT40 TDP1 no CPT,IL-1B inflam inh,DT40 TDP1 CPT,ELG1 DNA repair,RORgamma inh
CSCCC(NS(=O)(=O)c1ccc(Cl)cc1)C(=O)OCC(=O)NC12CC3CC(CC(C3)C1)C2 (stereo not given),-16%,?,-24,13µM*,-11%,?
Cc1cccc(C)c1-n1c(C)cc(/C=N\Nc2ccc([N+](=O)[O-])cn2)c1C,-3%,15µM*,-22,?,4%,-25%
COc1cccc(-n2c(N)cc(=O)nc2SCC(=O)N2CCN(c3ccccc3)CC2)c1,6%,-2%,2,-7%,-7%,-10%
CC(=O)N1CCN(CCS(=O)(=O)c2cc(Cl)ccc2Cl)CC1,/,?,-65*,?,9%,/
Cc1ccc(SC(=O)COc2ccccc2C)cc1,2%,?,-30,13µM*,-13%,3%
Cc1nn2c(Nc3ccccc3)c3c(nc2c1-c1ccccc1)CCC3,5µM*,?,16,?,?,2.8µM*
O=C(Nc1ccc(S(=O)(=O)N2CCCCC2)cc1)c1ccncc1,2%,?,0,?,?,-13%
Cc1cc(C2=NNC(=NC3CC3)SC2)c(C)n1-c1ccccc1,6.3µM*,23µM*,-7,?,4.6µM*,2.5µM*
CCOc1ccc(Cl)cc1-c1cc(C(=O)NCc2ccccc2)[nH]n1,/,?,?,12µM*,/,/
O=C(Nc1ccccc1)N(Cc1cccs1)C1CCCC1,-1%,?,-1,?,-8%,1%
Clc1cccc(-c2nnc(SC/C=C/c3ccccc3)n2Cc2ccco2)c1,11%,?,-84*,21µM*,?,-8%
CCOC(=O)[C@]12CCC=C1N(Cc1ccc3c(c1)OCO3)C(=O)[C@H](CC(=O)NCCc1ccccc1OC)C2,/,?,0,?,/,/
CCCN1C(=O)S/C(=C/c2ccc(N3CCOCC3)o2)C1=O,-14%,16µM*,-91*,26µM*,?,-2%
CCCc1n(CC(O)COC2CCCCC2)c2ccccc2[n+]1C (stereo not given),-1%,3.7µM*,-10,7.3µM*,-2%,-2%
Cc1ccccc1NS(=O)(=O)c1cc(C(=O)NCc2ccco2)ccc1C,1%,-6%,-28,-26%,1%,4%
CCOc1ccccc1C(=O)Nc1ccsc1C(=O)OC,0%,3.7µM*,-3,4.1µM*,?,31%
C[C@@]12C(=O)N(c3ccc(Br)cc3)C(=O)N1[C@@H]1c3ccccc3OC[C@@H]1[C@H]2c1ccccc1,/,18µM*,-2,?,-2%,/
Cc1c(Cl)cn2c(=O)cc(CN3CCN(c4ccccc4)CC3)nc2c1Cl,6%,?,43,-20%,-6%,2%
CCOc1ccc2nc(SCC(=O)Nc3ccc(S(=O)(=O)N4CCCC4)cc3)c(C)cc2c1,-4%,0%,38,-22%,6%,36%
CCCCNC(=O)C(CC)(ONc1ccccc1C(F)(F)F)c1ccccc1OC (stereo not given),/,16µM*,?,?,2%,/
O=C(c1ccc(N2CCOCC2)c([N+](=O)[O-])c1)N1CCCCC1,0%,1%,39,-11%,10%,3%
CNC(=O)c1ccc(NC(=O)C2CCN(c3ncnc4sc(C)c(C)c34)CC2)cc1,-4%,?,-16,?,9.2µM*,-34%
CCN1C(=O)[C@H]2[C@@H](c3ccc(-c4cccc(Cl)c4)c(OC)c3)N[C@@](C)(C(=O)OC)[C@H]2C1=O,/,?,-7,13µM*,?,/
CCOc1ccc(C(C(=O)NC2CCCC2)N(CCCO)C(=O)c2ccc(-c3ccccc3)[nH]2)cc1 (stereo not given),2%,18µM*,-21,21µM*,6%,31%
Cc1cnc(=O)[nH]c1SCc1cccc(C(F)(F)F)c1,-6%,-11%,8,2%,3%,6%
CCN(CC)S(=O)(=O)c1ccc2nc(NC(=O)c3ccc(Br)o3)sc2c1,/,-19%,/,-17%,/,/
C/C1=C/CC(C)(C)/C=C/C/C(C)=C/CC1,-19%,-21%,/,-4%,/,-10%

# Assay outcomes from PubChem.
